The subject of this assay is Trypanosoma brucei. Briefly: Trypanosoma brucei 72 hour study. The arrangement: scale not given: in the data most compounds retested in dose-response had high values. The assay is classed as functional, organism-based.

The record followed here is ChEMBL document CHEMBL3988442, “University of Dundee, Small-Polar-MMV Screening Library” (2021).

About 960 (1.5%) of roughly 66,000 compounds showed an effect of 50% or more. The entries come from a sample that favours strong results as a whole.

Take `Cc1ncn(CCNC(=O)Nc2ccc(OC(F)(F)F)cc2)c(=O)c1C`: where the note is “30 µM, 30.03 µM”, the “Percent Effect” value is given as -6.151%.

Turning to `Cc1cc(C2CCCN(Cc3nc(Cc4ccccc4)no3)C2)n[nH]1` (stereo not drawn), the “Percent Effect” value (30 µM, 30.03 µM) is listed as -33.51%.

Consider `Cc1ccc(CN2CCC3(CC2)CC(N2CCN(C)CC2)CO3)s1.O=C(O)C(F)(F)F.O=C(O)C(F)(F)F.O=C(O)C(F)(F)F` (stereo not drawn), for which the “Percent Effect” value (30.3 µM, […]) was -296.4%.

As for `Cc1cncc(C(=O)N2CC[C@@]3(C[C@H](NS(C)(=O)=O)CCO3)C2)c1.O=C(O)C(F)(F)F`, the “Percent Effect” value (30.3 µM, […]) is given as -90.12%.

For `CCN1CCCn2c(nc(CNC(=O)c3cnoc3C)cc2=O)C1.O=C(O)C(F)(F)F`, the “Percent Effect” value (30 µM, 30.03 µM) stood at 9.742%.

With `CS(=O)(=O)N1CCCC1c1cccc(Cc2ccccc2F)n1` (stereo not drawn), under “30.3 µM, […]”, the “Percent Effect” value is 0.4351%.

As to `c1ccc(Cc2cncc(C3CCCN3C3CCOCC3)n2)cc1` (stereo not drawn), the “Percent Effect” value (30.3 µM, […]) was -18.14%.

Regarding `CN1CCCC1c1cccc(Cc2ccccc2F)n1` (stereo not drawn), for the setting “30.3 µM, […]”, the “Percent Effect” value was found to be 101.4%.

Consider `Fc1cccc(Cc2cncc(C3CCCN3C3CCOCC3)n2)c1` (stereo not drawn), for which, under “30.3 µM, […]”, the “Percent Effect” value is on record as 9.592%.

In the case of `CN(C)S(=O)(=O)N1CCCC(c2cccc(Cc3ccc(Cl)cc3)n2)C1` (stereo not drawn), the “Percent Effect” value (30.3 µM, […]) is reported as 99.29%.

For the molecule `CN(C)S(=O)(=O)N1CCCC(c2cccc(Cc3ccccc3F)n2)C1` (stereo not drawn), the “Percent Effect” value (30.3 µM, […]) turned out to be 46.46%.

`CN(C)S(=O)(=O)N1CCCC(c2cccc(Cc3ccc(F)cc3)n2)C1` (stereo not drawn): for the setting “30.3 µM, […]”, the “Percent Effect” value is listed as 41.5%.

As for `c1ccc(Cc2cccc(C3CCCN3C3CCOCC3)n2)cc1` (stereo not drawn), the “Percent Effect” value (30.3 µM, […]) is recorded as 101%.

With `CN(C)S(=O)(=O)N1CCCC(c2cccc(Cc3ccccc3)n2)C1` (stereo not drawn), the “Percent Effect” value (30 µM, 30.03 µM) is on record as -81.93%.

In the case of `COCCCNc1c(-c2ccc(Cl)cc2)c(=O)c1=O`, the “Percent Effect” value (30.3 µM, […]) came out at 13.47%.

As to `O=C(c1cnccn1)N1CCCC(Cc2cccc3ncccc23)C1` (stereo not drawn), the “Percent Effect” value (30.3 µM, […]) is on record as -10.31%.

`CN(C)C(=O)[C@@H]1CCO[C@@H]2CCN(CCOCc3ccccc3)C[C@H]21.O=C(O)C(F)(F)F`: for the setting “30.3 µM, […]”, the “Percent Effect” value is recorded as -3.678%.

On to `CC(C)(C)c1nc(NS(=O)(=O)c2ccccc2F)no1`, for which the “Percent Effect” value (30 µM, 30.03 µM) is recorded as -17.01%.

As to `O=C(NCC1CC1)C1CCC2(CCN(C(=O)c3ccncc3)CC2)O1.O=C(O)C(F)(F)F` (stereo not drawn), the “Percent Effect” value (30.3 µM, […]) is reported as -42.23%.

For the molecule `Cc1noc(C)c1CN1CCO[C@H]2[C@H](Oc3ncccc3F)CC[C@@H]21.O=C(O)C(F)(F)F.O=C(O)C(F)(F)F`, where the note is “30 µM, 30.03 µM”, the “Percent Effect” value is -9.669%.

Regarding `CCCN(CCc1ccccn1)C(=O)CCc1cnn(C)c1`, under “30 µM, 30.03 µM”, the “Percent Effect” value is reported as -34.35%.

Turning to `CCN(CC)Cc1ccc(C(=O)N2CCCC2Cn2cccn2)cc1` (stereo not drawn), for the setting “10 µM”, the “Percent Effect” value is on record as -13.25%.

Turning to `CCc1cnc(CN(C)C2CCN(CC(=O)Nc3nccs3)C2)o1` (stereo not drawn), the “Percent Effect” value (10 µM) was -37.99%.

Take `COc1ccc(N2Cc3nc(=O)n(Cc4cccc(F)c4)n3C2=O)cc1`: the “Percent Effect” value (30 µM, 30.03 µM) is on record as -5.99%.

On to `CCN1CCn2c(C)cnc2C12CCN(C(=O)NCC(C)C)CC2.O=C(O)C(F)(F)F`, for which, under “30.3 µM, […]”, the “Percent Effect” value is recorded as -30.2%.

`O=C(Nc1ccccn1)C1CC(=O)N(Cc2ccccn2)C1` (stereo not drawn): the “Percent Effect” value (30 µM, 30.03 µM) is on record as -8.332%.

In the case of `Cc1ccc(Cl)cc1NC(=O)C1CC(=O)N(Cc2ccccn2)C1` (stereo not drawn), the “Percent Effect” value (30 µM, 30.03 µM) was determined as 8.87%.

Consider `COc1ncccc1NC(=O)C1CC(=O)N(Cc2ccccn2)C1` (stereo not drawn), for which the “Percent Effect” value (30 µM, 30.03 µM) stood at 55.04%.

Turning to `CC(C)(C)NC(=O)CCOc1cccc(F)c1`, the “Percent Effect” value (10 µM) is reported as -74.47%.

For the molecule `COc1ccccc1CN1CC[C@]2(C[C@@H](OC)CO2)C1.O=C(O)C(F)(F)F`, the “Percent Effect” value (30 µM, 30.03 µM) was -26.27%.

`Cc1nn(C)c2c(NCCCn3cccn3)nc(C(C)C)nc12`: the “Percent Effect” value (30.3 µM, […]) was -9.582%.

In the case of `COc1cc(C(=O)NCCc2ccccc2OC)on1`, under “30.3 µM, […]”, the “Percent Effect” value is listed as 101.4%.

In the case of `COc1cc(C(=O)NCCCc2ccccc2)on1`, the “Percent Effect” value (30.3 µM, […]) amounted to 10.61%.

`COc1cc(C(=O)NCCc2ccc(OC)c(OC)c2)on1`: for the setting “30.3 µM, […]”, the “Percent Effect” value is given as 8.881%.

In the case of `Cc1occc1C(=O)N1CCC2(CCN(Cc3ccccn3)C2=O)C1.O=C(O)C(F)(F)F` (stereo not drawn), the “Percent Effect” value (30 µM, 30.03 µM) is reported as -18.48%.

Take `Cc1cc(C)nc(N2CCN(Cc3nccn3C)CC2)n1.O=CO`: the “Percent Effect” value (30.3 µM, […]) is -2.711%.

Consider `Cc1noc(C)c1CN1C[C@@H](OCc2ccccn2)[C@H]2OCCC[C@H]21.O=C(O)C(F)(F)F.O=C(O)C(F)(F)F`, for which, where the note is “30 µM, 30.03 µM”, the “Percent Effect” value is -32.5%.

For `O=C(O)C(F)(F)F.O=c1ccc2c([nH]1)CCC(NCc1ccc3c(c1)OCO3)C2` (stereo not drawn), the “Percent Effect” value (30.3 µM, […]) is -24.67%.

As to `CC(C)CCN1C2(CCN(C(=O)CN(C)C)C2)c2ccccc2S1(=O)=O.O=C(O)C(F)(F)F` (stereo not drawn), where the note is “30.3 µM, […]”, the “Percent Effect” value is -2.24%.

In the case of `COc1ccc2c(c1)OC1(CCN(Cc3ccc(C)cc3)CC1)CC2=O`, the “Percent Effect” value by setting is: (30.3 µM, […]) -15.07%; (10 mM, 10 mM as filed; unlikely as a test dose) -53.52%.

For the molecule `COc1ccc2c(c1)OC1(CCN(Cc3ccccc3C)CC1)CC2=O`, the “Percent Effect” value (30.3 µM, […]) was determined as 99.25% and the “Percent Effect” value (10 mM, 10 mM as filed; unlikely as a test dose) is -45.93%.

In the case of `COc1ccc2c(c1)OC1(CCN(Cc3cccc(C)c3)CC1)CC2=O`, the “Percent Effect” value was -0.9536% (30.3 µM, […]) and -48.74% (10 mM, 10 mM as filed; unlikely as a test dose).

For `c1ccc2c(c1)CCN(c1nc(-c3ccncc3)nc3c1CCNC3)C2`, the “Percent Effect” value (30 µM, 30.03 µM) was -16.52%.

`Cc1nc(CNC(=O)N2CCN(c3ccc(Cl)cn3)CC2)sc1C`: the “Percent Effect” value (30.3 µM, […]) is 8.84%.

Turning to `CC1CN(C)c2ccccc2CN1CCn1cncn1` (stereo not drawn), under “30 µM, 30.03 µM”, the “Percent Effect” value is -41.9%.
